CHX counter – Cycloheximide Counterscreen for Small Molecule Inhibitors of Shiga Toxin; cell reporter, cycloheximide protein synthesis inhibition counterscreen; max response, %; 12% of 300,000 active; AID 2314, 2010; in the data active = max response mostly above about 13%, no sharp cut-off; inactive = mostly below about 14%; also: read at 38.3 µM for the half of the compounds with a filed dose; 0% is about no effect
LmPK inhibitor – qHTS Assay for Inhibitors of Leishmania Mexicana Pyruvate Kinase (LmPK) | 0.37% of 290,000 active | Potency, µM (top dose mostly 57.5 µM), without a hit: at the highest dose activity change, negative = inhibition, most hits filed as inhibitors | purified LmPK, Kinase-Glo ATP luminescence, 1 h | AID 1721, 2009; also: potency is read from the fitted curve at half-maximal effect; % is scaled to controls: 0 for no effect and ±100 for the full control effect
Target sequence (Q27686 whole entry, looked up): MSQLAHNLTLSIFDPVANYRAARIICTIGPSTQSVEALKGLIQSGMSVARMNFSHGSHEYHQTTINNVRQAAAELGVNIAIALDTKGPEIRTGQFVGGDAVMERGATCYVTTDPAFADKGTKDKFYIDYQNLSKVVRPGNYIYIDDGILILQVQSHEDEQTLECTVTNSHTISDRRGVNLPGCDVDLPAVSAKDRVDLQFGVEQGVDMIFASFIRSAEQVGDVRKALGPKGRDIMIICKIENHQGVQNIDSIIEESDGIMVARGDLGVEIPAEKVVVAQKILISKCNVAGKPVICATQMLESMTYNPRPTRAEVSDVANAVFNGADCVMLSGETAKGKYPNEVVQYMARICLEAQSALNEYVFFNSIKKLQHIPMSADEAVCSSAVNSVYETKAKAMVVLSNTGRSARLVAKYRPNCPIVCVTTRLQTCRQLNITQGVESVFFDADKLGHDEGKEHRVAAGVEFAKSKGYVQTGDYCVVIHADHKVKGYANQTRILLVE
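Kinase-Glo luminescence read after 1 h RT reaction of 0.1 nM LmPK with 0.5 mM PEP and 0.1 mM ADP. Activity scaled between uninhibited and enzyme-free controls.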
TbPYK inhibitor – qHTS of Trypanosoma Brucei Inhibitors | pyruvate kinase (Trypanosoma brucei), Q57TT1 | TbPYK enzyme, Kinase-Glo Plus ATP luminescence, 45 min | Potency, µM (highest dose often 76.8 µM), without a hit: at the highest dose activity, negative = inhibition, usual class: inhibitors | 0.12% of 410,000 active; also: potency is read from the fitted curve at half-maximal effect; % is scaled to controls: 0 for no effect and ±100 for the full control effect; nearly all actives have a fitted effect of over 50% in size
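Screened from lowest to highest concentration, compounds were pinned into TbPYK/substrate mixtures, and ADP (130 uM final) was added. Plates sat at room temperature for 45 min prior to Kinase-Glo Plus detection by luminescence.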
FBPA Giardia inh – qHTS Assay for Inhibitors of Fructose-1,6-bisphosphate Aldolase from Giardia Lamblia; A8B2U2; purified Giardia FBPA; Potency, µM (top dose mostly 59.6 µM), inactives show at the highest dose activity, negative = inhibition, most hits filed as inhibitors; 0.71% of 290,000 active; AID 2451, 2010; also: potency is read from the fitted curve at half-maximal effect; % is scaled to controls: 0 for no effect and ±100 for the full control effect; nearly all actives have a fitted effect of over 55% in size
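40 nM FBPA preincubated 10 min at RT with compound (up to 57.5 uM final), then substrate plus GAPDH/TPI/NAD/arsenate coupling and diaphorase/resazurin added. Fluorescence read after 20 min at RT, 525/598 nm.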
Shiga toxin inh – A qHTS for Small Molecule Inhibitors of Shiga Toxin. Vero cells, Shiga toxin protein synthesis inhibition reporter. inhibition, % at 38.7 µM. 9.2% of 290,000 active. AID 2315, 2010; in the data active = inhibition mostly above about 28%, no sharp cut-off; inactive = mostly below about 43%; also: 0% is about no effect
Sm TGR block – qHTS Assay for the Inhibitors of Schistosoma Mansoni Peroxiredoxins | Schistosoma mansoni thioredoxin glutathione reductase (TGR), Q962Y6 | purified TGR, DTNB reduction, TNB absorbance 405 nm | Potency, µM (titrated, usually from 114 µM), for the others: at the highest dose activity change, negative = inhibition, hits mostly inhibitors | 3% of 360,000 active; also: potency is read from the fitted curve at half-maximal effect; % is scaled to controls: 0 for no effect and ±100 for the full control effect; nearly all actives have a fitted effect of over 60% in size
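First, TGR (20 nM dispensed) and NADPH were mixed with compound. Second, a 15 min room-temperature incubation followed. Third, further NADPH and then DTNB were added to start the reaction. Finally, TNB absorbance was monitored kinetically.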
* hit, by the source's call; ? = inconclusive; / = no result given; [ ] = another dose, or the depositor's remark. The full list was thinned out, with hits kept by preference. Unless noted, calls follow the shape of the dose curve; as a rule, active = well fitted curve in the direction sought with a large enough effect; inconclusive = small, poorly fitted or top-dose-only effect, or another doubt; inactive = no such curve, though single readings can be large; an effect the other way counts as inactive or inconclusive.

SMILES | CHX counter | LmPK inhibitor | TbPYK inhibitor | FBPA Giardia inh | Shiga toxin inh | Sm TGR block
COc1ccc(C=Cc2ccc3ccccc3n2)c(OC)c1 | / | / | -20% | / | / | /
CCOc1cccc(C(=O)N/N=C/c2ccoc2)c1 | 24* | -1% | -3% | / | 49* | 2%
CC1(C)CC(=O)C2=C(C1)NC(=S)C(C#N)C21CCCCC1 (centres undefined) | -2 | -11% | 2.8µM* | ? | -4 | -14%
Cc1csc(NC(=O)C2CCCCC2)n1 | 24* | 6% | 1% | 14% | / | 11%
O=C1C(Cl)=C(N2CCCCCC2)C(=O)N1c1ccccc1 | 25* | 1% | 2% | 5% | 46 | 1%
Cc1ccc(C(=O)Nc2ccc(C(=O)N3CCCCC3)cc2)cc1 | 27* | -4% | 1% | 4% | 25 | 2%
Cn1c(NN)nc2ccccc2c1=O | 36* | 3% | -1% | ? | 33* | 2%
COc1ccc(-c2cc(-c3ccccc3)nc3ncnn23)cc1 | -5 | 5% | -4% | 6% | 19 | 8%
COc1ccc(-n2cc(CNCCCN3CCCC3=O)c(-c3ccccc3Cl)n2)cc1 | 0 | 2% | -9% | 2% | -7 | 45µM*
COc1cccc(-c2ccnc3c(-c4ccc(F)cc4)c(C)nn23)c1 | / | / | -2% | / | / | 7%
O=C(/C=C/c1c(Cl)cccc1Cl)N1CCN(c2ncccn2)CC1 | 4 | 4% | 0% | 1% | -13 | -7%
Cc1ccccc1N/C(=C(/C(Cl)=C(Cl)Cl)[N+](=O)[O-])n1nnc2ccccc21 | -2 | 0% | 0% | ? | 13 | 14µM*
O=C(Nc1ccc(CN2CCOCC2)cc1)c1ccc(Br)o1 | 43* | -4% | -1% | -2% | 69* | -19%
CN(C)CCn1c2c(c(SCC(=O)Nc3ccc(F)cc3F)nc1=O)CCC2 | / | / | 1% | / | / | 12%
c1c2c(cc3sc(N4CCOCC4)nc13)OCO2 | 43* | 16µM* | ? | -5%[12.9 µM] | 56* | 17%
Cc1ccc(Cl)cc1NC(=O)CN1C(=O)C(C)(C)c2cc(S(=O)(=O)N3CCCCC3)ccc21 | / | / | 0% | / | / | -10%
CCOc1ccccc1CNC(=O)Cn1c(-c2ccccc2)cc(C(C)=O)c1C | / | / | -4% | / | / | 1%
CCC(=O)OC1(C)C(=O)C=C2C=C(CCCNC(=O)OC(C)(C)C)OC=C2C1=O (centres undefined) | / | / | / | -9% | / | /
CCOc1ccc(-c2noc(COC)n2)cc1OC | 21* | -5% | -8% | 1% | 23 | -6%
O=C(O)c1c2c(nc3ccccc13)/C(=C/c1ccc(OC(F)F)cc1)CCC2 | 23* | 9% | -1% | -2% | 58* | -25%
CSCC(=O)Nc1nc(-c2ccc3c(c2)OCCO3)cs1 | 51* | 9% | -3% | -10% | 119* | -10%
C/C(=N\O)c1cccc(Br)c1 | -2 | 1% | 1% | -3% | 10 | -6%
Cc1ccc(CNC(=O)CSc2ccsc2[N+](=O)[O-])cc1 | 54* | 3% | -9% | 0% | 72* | ?
O=C(c1cc(-c2cccc(O)c2)on1)N1CCCC1 | 37* | -11% | -6% | -16% | 62* | -13%
COc1cc(/C=C2/C(=N)N3N=C(CC(=O)N4CCOCC4)SC3=NC2=O)ccc1OCc1ccc(F)cc1 | 40* | -11% | 8% | / | 106* | 0%
SMILES | CHX counter | LmPK inhibitor | TbPYK inhibitor | FBPA Giardia inh | Shiga toxin inh | Sm TGR block
O=C(CSc1ccccc1C(=O)O)c1ccc(Cl)cc1 | 30* | 11% | -9% | 3% | 65* | -25%
OC[C@@H]1OC(O)[C@H](O)[C@H](O)[C@H]1O (some centres undefined) | 2 | / | / | 6% | -14 | /
COc1ccccc1Nc1nc(N)nc(CSC(=S)N2CCC(C)CC2)n1 | 43* | 4% | -1% | 0% | 31 | 3%
NS(=O)(=O)c1ccc(Nc2nc(-c3cccnc3)cs2)cc1 | 1 | 5% | 7% | 5% | -9 | -14%
Cc1cccc(-c2nc(CSc3nncn4c3cc3oc(C)cc34)c(C)o2)c1 | / | / | -17% | / | / | 5%
C#CCOCCOCCOCCNc1nc(N2CCN(C(=O)[C@H](CCCCN)n3cc(CC(C)O)nn3)CC2)nc(N2CCN(C(=O)[C@H](Cc3ccc(O)cc3)n3cc(CCO)nn3)CC2)n1 (some centres undefined) | / | / | -1% | / | / | /
CN(C1CCCC1)C1CCN(C(=O)CNC(=O)/C=C/c2ccccc2)CC1 | -1 | 2% | 4% | -1% | 4 | 6%
CCOc1ccc(OCC)c(NC(=O)CCc2c(C)nc3c(c2C)c(=O)n(C)c(=O)n3C)c1 | / | / | -1% | / | / | -8%
O=C(CSc1nc2ccccc2s1)Nc1cc(S(=O)(=O)N2CCOCC2)ccc1O | 20* | 7% | ? | 4% | 17 | -4%
CC(=O)c1sc(NCc2ccccc2)nc1C | 31* | 1% | -7% | -16% | 43 | -8%
CCN(CC)CCNC(=O)c1c(C)oc2ncnc(N3CCOCC3)c12 | / | / | -7% | / | / | 5%
CCCCCCNC(=O)Nc1ccccc1 | 44* | -5% | -6% | 0% | 61* | 1%
Cc1ccc(/C=N\NC(=O)Cc2cccn2C)o1 | 0 | 1%[11.5 µM] | 1% | -13% | -1 | ?
O=C(Nc1ccc(F)c(Cl)c1)N1CCC(CN2CCOCC2)CC1 | / | / | 3% | / | / | 1%
O=C(Nc1ccncc1)Nc1ccccc1Cl | 24* | 0% | 3% | / | 49* | 3%
O=C(c1ccccc1)c1c[nH]c2cc3c(cc2c1=O)OCCO3 | 17* | -7% | -13% | 5% | 45* | -1%
CCOC(=O)c1ccc2c(c1)N(CC)C(=O)c1ccccc1S2 | 1 | -2% | -1% | -10% | -11 | -2%
Cc1nn2c(C)c(C(=O)NCc3ccco3)cnc2c1-c1ccccc1 | / | / | 6% | / | / | ?
CO/N=C\CC(=O)Nc1ccc(Cl)cc1Cl | 21* | 1% | -17% | 15% | 46 | 5%
CCc1ccc2c(c1)c(=O)c(C(=O)c1ccc(C)cc1)cn2CC(=O)Nc1ccc2c(c1)OCCO2 | / | / | 6% | / | / | 0%
Cc1c(C(=O)N2CCCCC2)sc(NC(=O)C2CC2)c1C#N | 3 | -2% | 9% | -9% | 2 | -3%
CC(=C/C(=O)O)/C=C/c1ccco1 | -3 | 6% | ? | -14% | -10 | 7.9µM*
C#CCOCCOCCOCCNc1nc(N2CCN(C(=O)CCCCCCCCCCNC(=O)Cn3cc(CCCCCN)nn3)CC2)nc(N2CCN(C(=O)CCCCCCCCCCNC(=O)[C@H]([C@@H](C)CC)n3cc(CCCCCN)nn3)CC2)n1 | / | / | 1% | / | / | 45µM*
COc1cccc(Nc2nc3ccccc3n3nnnc23)c1 | 25 | 2% | -10% | -2% | 32 | 4%
CCOC(=O)c1cc(OC(C)=O)c2ccc(OC)c(OC)c2c1 | / | / | 2% | / | / | /
NC1=NCC2c3ccccc3Cc3ccccc3N12 (centres undefined) | -9 | / | 0% | -3% | -2 | /
COc1ccc(CCNC(=O)Cc2c(C)c3ccc(O)c(C)c3oc2=O)cc1OC | / | / | -5% | / | / | -1%
CNc1cnn(-c2ccccc2)c(=O)c1Cl | -3 | -4% | -25% | 0% | 37 | 5%
COc1ccc(S(=O)(=O)NCCc2sc(-c3cccc(F)c3)nc2C)cc1 | / | / | 2% | / | / | 12%

High-throughput results (PubChem)
